From PubChem BioAssay AID624330 (Southern Research Specialized Biocontainment Screening …, 2012)
The campaign covered roughly 340,000 compounds. About 2,100 (0.62%) were called active.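 How the source made its calls: active means first-screen hits whose inhibition reached a set limit at any dose in the follow-up dose series; inconclusive means inhibition above the set first-screen limit but never retested; inactive means the rest.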 Not all results are given here. Potency and affinity values are given separately.

biological target: Rac GTPase-activating protein 1 (Homo sapiens) (UniProt Q9H0H5); assay: blockers of MgcRacGAP-driven Rac1 GTP hydrolysis – biochemical, ADP Hunter fluorescence, primary and confirmatory, confirmation (AID 624330); conditions: MgcRacGAP-stimulated Rac1 GTP hydrolysis, at 30 µM, hits give high values, GST-tagged Rac1 F28L mutant substrate;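 further: fluorescence reports GDP produced by GAP-driven GTP hydrolysis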
Sequence (Q9H0H5 whole entry, looked up): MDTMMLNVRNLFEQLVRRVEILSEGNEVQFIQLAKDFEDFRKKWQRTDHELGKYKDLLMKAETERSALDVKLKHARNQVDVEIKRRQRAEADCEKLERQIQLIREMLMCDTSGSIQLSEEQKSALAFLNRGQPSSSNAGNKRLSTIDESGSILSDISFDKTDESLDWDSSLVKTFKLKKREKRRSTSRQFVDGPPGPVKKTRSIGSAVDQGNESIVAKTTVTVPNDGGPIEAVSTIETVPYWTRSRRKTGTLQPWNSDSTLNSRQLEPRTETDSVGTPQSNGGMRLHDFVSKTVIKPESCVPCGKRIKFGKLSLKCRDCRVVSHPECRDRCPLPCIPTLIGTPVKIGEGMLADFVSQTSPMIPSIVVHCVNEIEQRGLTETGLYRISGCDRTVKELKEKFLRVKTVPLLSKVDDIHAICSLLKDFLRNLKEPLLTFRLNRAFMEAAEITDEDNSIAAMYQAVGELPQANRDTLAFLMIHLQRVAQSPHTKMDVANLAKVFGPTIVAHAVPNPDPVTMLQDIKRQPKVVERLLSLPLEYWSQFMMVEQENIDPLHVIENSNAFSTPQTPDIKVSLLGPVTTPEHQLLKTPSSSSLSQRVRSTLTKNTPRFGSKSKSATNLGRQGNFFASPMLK

inhibition, inactive:
COc1cc(OC)c(C(=O)NCCCn2ccnc2)cc1OC 3.26%, O=C(Nc1cccnc1)c1ccco1 -3.68%, CC(=O)N(C)c1ccc(NC(=O)Cc2cccs2)cc1 -7.79%, COC(=O)Cn1c2c(c3cc(C)ccc31)CCCC2NC(C)c1ccccc1 (stereo not given) 12.5%, CCOc1ccc2nc(N3C(=O)C(O)=C(C(=O)c4ccco4)C3c3ccco3)sc2c1 (stereo not given) 10.3%, Cc1ccc2nc(N3C(=O)C(O)=C(C(=O)c4ccc(C)o4)C3c3ccco3)sc2c1 (stereo not given) 14.4%, CCN1CCN(C(c2cccnc2)c2c(NC(=O)c3ccco3)sc(C)c2C)CC1 (stereo not given) 3.07%, O=[N+]([O-])c1ccc(O)c(CNCc2ccccc2)c1 5.59%, Oc1ccc(C=NC2CCCCC2)cc1 -1.9%, Oc1ccc(N=Cc2ccc(OCc3ccccc3)cc2)cc1 9.78%, Oc1c(C=Nc2ccccc2)sc2ccccc12 6.75%, CC1CCCC(C)N1/N=C/c1ccc(O)cc1 (stereo not given) 21.4%, Cc1ccc(C(C(=O)NC2CCCCC2)N(Cc2ccco2)C(=O)Cc2c[nH]c3ccccc23)o1 (stereo not given) 9.31%, COc1cc(OC)cc(C(=O)NCCCN2CCOCC2)c1 5.65%, CCc1c(C)nc(SCC(=O)N2CCCCC2)[nH]c1=O 0.74%, O=C1c2ccccc2C(=O)N1CCCCSc1nnc(-c2ccc(OC(F)F)cc2)o1 -1.82%, CC(CNC(=O)Cn1ccc(N)nc1=O)c1ccccc1 (stereo not given) -5.59%, CCN(CC)c1ccc(/C=C2\C(=N)N3N=C(CC(=O)N4CCOCC4)SC3=NC2=O)cc1 5.98%, Cc1ccc(/C=C2/C(=N)N3N=C(CC(=O)N4CCCC4)SC3=NC2=O)cc1 1.49%, COc1cc(/C=C2/C(=N)N3N=C(CC(=O)N4CCOCC4)SC3=NC2=O)ccc1OCc1ccccc1 11.5%, Cc1ccc(/C=C2\C(=N)N3N=C(CC(=O)N4CCCCC4)SC3=NC2=O)cc1 7.03%, CSc1ccc(/C=C2\C(=N)N3N=C(CC(=O)N4CCOCC4)SC3=NC2=O)cc1 -13.1%, COc1cc(/C=C2\C(=N)N3N=C(S(C)(=O)=O)SC3=NC2=O)ccc1OS(=O)(=O)c1ccc(C)cc1 23.8%, COc1cc(/C=C2/C(=N)N3C(=NC2=O)SN=C3S(C)(=O)=O)ccc1OS(=O)(=O)c1ccc(C)cc1 11.8%, COc1ccc(/C=C2\C(=N)N3N=C(CC(=O)N4CCOCC4)SC3=NC2=O)cc1 5.52%, CCCc1nc(NC(=O)c2ccccc2)nc(NC(=O)c2ccccc2)n1 3.82%, Cc1nc(-c2ccccc2)cc(-c2ccccc2)n1 12.4%, CN1CCN(/N=C/c2ccc(Cl)c(Cl)c2)CC1 -7.71%, Cc1ccc(-c2nc3sc4c(c3c(=O)n2N)CC(C)(C)OC4)cc1 3.06%, CCO[C@H]1OC(C(=O)NC2CC2)=C[C@@H](c2ccc3c(c2)OCO3)[C@@H]1CCCO 6.42%, CCCCc1ccc(/C=C2\C(=O)ON=C2c2ccccc2)s1 2.22%, CSc1nc2sc3c(c2c(=O)n1C)CCC3 15.1%, O=C(O)c1ccccc1C(=O)Nc1ccc(Nc2ccc([N+](=O)[O-])cc2[N+](=O)[O-])cc1 15.6%, COc1ccccc1N1C(=O)C2C3CC(c4ccccc4)C(C3)C2C1=O (stereo not given) 7.95%, O=C(O)CCNS(=O)(=O)c1ccc2c(c1)OCCCO2 9.26%, Cc1ccc(Cl)c(NC(=O)CN2C(=O)C(C)N(c3ccc(F)cc3)C2=O)c1Cl (stereo not given) 15.2%, Cc1ccc(N2CC(C(=O)Nc3ccc4c(c3)OCCO4)CC2=O)cc1C (stereo not given) 10.2%, Cc1ccc(N2CC(C(=O)Nc3ccc(N4CCOCC4)cc3)CC2=O)cc1C (stereo not given) 1.23%, CC1CCc2sc(C(=O)NC3CCN(Cc4ccccc4)CC3)cc2C1 (stereo not given) 3.25%, Cc1nsc(Nc2ccccc2)c1C#N 4.71%, Cc1nsc(Nc2ccc([N+](=O)[O-])cc2)c1C#N 2.18%, CSc1nsc(/C=C/Nc2ccc(Cl)cc2)c1C#N 6.16%, N#Cc1c(Nc2ccccc2)sc(C(=O)c2ccccc2)c1N -10.7%, Cn1ncc2c(Nc3cc(Cl)cc(Cl)c3)ncnc21 11.1%, CN(CC(=O)Nc1ccccc1Cl)C(=O)COC(=O)c1ccccc1[N+](=O)[O-] 11.2%, Cc1cccc(CCN2CCN=C2Nc2ccccc2)c1 10.2%, CCNS(=O)(=O)c1ccc(NC(=O)c2cccnc2)cc1 -7.35%, CCOc1cc(/C=N/NC(=O)C2CCCC2)ccc1OC(C)C 7.91%, COc1ccc(/C=N/NC(=O)c2cc(C3CC3)[nH]n2)cc1OC 7.5%, COc1ccc(/C=N/NC(=O)c2ccc(=O)n(C)c2)cc1OC 11.2%, COc1cc(/C=N/NC(=O)C2CCN(CC(O)COCc3ccccc3)CC2)cc(OC)c1OC (stereo not given) -0.29%, CCOc1cccc(/C=N/NC(=O)c2cc(C3CC3)[nH]n2)c1O 9.09%, C=CCOc1ccc(/C=N/NC(=O)C2CCCC2)cc1OCC 7.59%, CCOc1ccc(/C=N/NC(=O)C2CC2)cc1OC 4.39%, Cn1cc(C(=O)N/N=C/c2cccc(O)c2)ccc1=O 7.64%, COc1cc(/C=N/NC(=O)c2ccc(NC(=O)C3CC3)cc2)ccc1OC(C)=O 7.67%, COc1cc(/C=N/NC(=O)c2ccc(NC(=O)C3CCCCC3)cc2)ccc1O 8.05%, CCn1cc(/C=C(\NC(=O)c2ccccc2)C(=O)NCCCN2CCOCC2)c2ccccc21 13%, COc1ccc(/[N+]([O-])=C/c2ccco2)cc1 9.73%, CC(C)CNC(=O)NC(=O)COC(=O)c1cc(F)cc(F)c1 2.44%, COc1cc(/C=N/NC(=O)CSc2nc3ccccc3n2C)cc(OC)c1OC -9.37%, CCn1c(SCC(=O)N/N=C/c2ccc(O)c(OC)c2)nc2ccccc21 12%, CC(=NNC(=O)CSc1nc2ccccc2o1)c1ccco1 3.04%, C/C(=N/NC(=O)CSc1nc2ccccc2n1C)c1ccncc1 8.72%, C/C(=N\NC(=O)CSc1nc2ccccc2o1)c1cccc(O)c1 10.7%, C/C(=N/NC(=O)CSc1nc2ccccc2n1C)c1ccco1 7.14%, COc1ccccc1C(=O)NC(CCSC)C(=O)NCC(c1ccco1)N(C)C (stereo not given) 10.1%, O=C(O)c1ccc(N2CCS(=O)(=O)CC2)cc1 2.19%, CON(C)c1nc(NCC(C)C)nc(OCC#N)n1 -6.48%, CCn1c(=O)c2cc(C(=O)N3CCN(C)CC3)sc2c2ccccc21 7.75%, COc1ccc(NC(=O)CC2S/C(=N\c3nccs3)N(C)C2=O)cc1 (stereo not given) 13.7%, COc1cc2nncc(SC)c2cc1OC 8.55%, CCCn1c(SCC(=O)N(CC)c2c(N)n(Cc3ccccc3)c(=O)[nH]c2=O)nnc1-c1ccncc1 -0.81%, COc1ccc(OCCCC(=O)NCCc2ccc(OC)c(OC)c2)cc1 5.19%, CCC(=O)Nc1cc(C(F)(F)F)ccc1N1CCOCC1 -1.84%, O=C(CNCc1cccnc1)Nc1cc(C(F)(F)F)ccc1N1CCOCC1 28.2%, O=C(c1cc(Br)c[nH]1)N1CCSCC1 9.76%, COc1ccc(CN2CCN(C3CCOCC3)CC2CCO)c(C)c1C (stereo not given) 13%, COc1cc(C2=NOC(C(=O)N3CCOCC3)C2)cc(OC)c1OC (stereo not given) 7.04%, OCCN1CCN(CCCN2c3ccccc3Sc3ccc(C(F)(F)F)cc32)CC1 3.74%, OCCN1CCN(C(=S)Nc2cccc(C(F)(F)F)c2)CC1 24%, C[C@@H]1CN([C@@H](C)CO)C(=O)c2cc(Br)cnc2O[C@H]1CN(C)C(=O)CCN1CCCCC1 14.8%, S=C(N/N=C/c1ccc(Cl)cc1)N1CCOCC1 0.9%, O=S(=O)(c1ccc(Cl)c(NC(=S)N/N=C/c2c(F)cccc2F)c1)N1CCOCC1 9.48%, O=[N+]([O-])c1cc(Cl)cc(/C=N/NC(=S)Nc2cc(S(=O)(=O)N3CCOCC3)ccc2Cl)c1O 10%, Cc1ccc(/C=N/NC(=S)N2CCOCC2)cc1 4.05%, N#Cc1ccccc1NS(=O)(=O)c1cc2c3c(c1)CCC(=O)N3CCC2 -1.72%, COc1cc(NC(=O)CCN2CCN(CCO)CC2)cc(OC)c1 4.08%, OC(CNCC1COc2ccccc2O1)COc1ccc(Cl)cc1 (stereo not given) 6.5%, OC(CNCC1COc2ccccc2O1)COc1ccccc1F (stereo not given) 8.38%, Cc1ccc2nc(C)cc(C(=O)N3CCCC(CO)(Cc4ccccc4C)C3)c2c1 (stereo not given) 8.23%, CN(C)c1ccc(CN(C)C2CCCCC2)cc1 7.28%, CN(C)c1ccc(CCc2ccc(N)cc2)cc1 31.6%, COc1ccc(C(CCNCc2ccc(OC(C)C)cc2)c2ccccc2OC)cc1 (stereo not given) 7.13%, Cc1c(N=C2C(=O)Nc3ccccc32)c(=O)n(-c2ccccc2)n1C 1.01%, O=C1NC(=Nc2ccccc2)S/C1=C\c1ccccc1 3.51%, Cc1c(N2C(=O)/C(=C\c3ccccc3O)SC2=S)c(=O)n(-c2ccccc2)n1C 3.93%, Cc1c(N2C(=O)/C(=C/c3ccccc3)SC2=S)c(=O)n(-c2ccccc2)n1C 6.19%, COc1cc(/C=C2\SC(=Nc3ccc(O)cc3)NC2=O)cc(OC)c1O 27.1%, CCc1ccc(N=C2NC(=O)/C(=C/c3cc(OC)c(O)c(OC)c3)S2)cc1 14.6%
